Activity calls are given as the source filed them. Calls come from the whole dose curve; as a rule, active = well fitted curve in the direction sought with a large enough effect; inconclusive = small, poorly fitted or top-dose-only effect, or another doubt; inactive = no such curve, though single readings can be large or run the other way.

The target in this assay is Thyrotropin receptor (Homo sapiens) (UniProt P16473). Nature of the assay: qHTS Assay for Antagonists of the Thyroid Stimulating Hormone Receptor (AID 488980). The following applies: TSHR-expressing cells, cAMP antagonist read-out; series mostly up to 57.5 µM. An excerpt: TSH is an alpha/beta heterodimeric glycoprotein hormone secreted from the anterior pituitary gland which belongs to the glycoprotein hormone family. The actions of TSH are mediated by a seven-transmembrane receptor, which upon TSH binding couples preferentially to the G-alpha (s) protein (Gs), resulting in activation of adenylate cyclase and increase in cyclic adenosine 3', 5' monophosphate (cAMP). The TSH receptor (THSR) is mainly expressed in thyroid follicular cells and regulates their growth and function. This cell based assay was conducted on a TSHR transfected HEK 293 cell line, measuring cAMP stimulation using antibody-based Homogeneous Time Resolved Fluorescence (HTRF).
Sequence of Thyrotropin receptor (Homo sapiens) (P16473 whole entry, looked up): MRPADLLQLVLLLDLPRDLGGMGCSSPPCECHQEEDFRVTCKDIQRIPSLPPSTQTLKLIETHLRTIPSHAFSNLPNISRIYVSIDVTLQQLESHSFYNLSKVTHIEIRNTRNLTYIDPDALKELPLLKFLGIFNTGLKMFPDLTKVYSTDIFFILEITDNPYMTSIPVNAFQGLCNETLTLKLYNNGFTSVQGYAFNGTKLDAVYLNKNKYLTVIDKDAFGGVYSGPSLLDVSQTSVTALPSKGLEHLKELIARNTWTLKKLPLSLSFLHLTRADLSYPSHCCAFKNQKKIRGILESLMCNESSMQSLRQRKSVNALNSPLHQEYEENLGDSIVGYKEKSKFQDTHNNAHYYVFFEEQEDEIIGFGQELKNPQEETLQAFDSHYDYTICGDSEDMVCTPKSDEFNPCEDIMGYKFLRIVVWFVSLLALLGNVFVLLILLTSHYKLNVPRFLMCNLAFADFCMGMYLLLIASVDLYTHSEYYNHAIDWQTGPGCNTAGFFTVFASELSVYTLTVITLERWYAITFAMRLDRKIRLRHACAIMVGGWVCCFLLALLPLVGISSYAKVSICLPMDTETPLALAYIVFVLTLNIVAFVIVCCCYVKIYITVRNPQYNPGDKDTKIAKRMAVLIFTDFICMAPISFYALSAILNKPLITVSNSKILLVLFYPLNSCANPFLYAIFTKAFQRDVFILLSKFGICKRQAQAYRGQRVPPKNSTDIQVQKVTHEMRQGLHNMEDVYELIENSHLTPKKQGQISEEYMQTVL
Our goal is to identify small molecules that will inhibit (antagonize) the thyroid-stimulating hormone receptor (TSHR), a member of the 7 transmembrane-spanning receptor (7TMR) family of cell surface receptors. TSHR-mediated hyperthyroidism is important in thyroid pathology. The development of small molecule antagonists of TSHR may lead to therapeutic approaches for TSHR-mediated hyperthyroidism caused by constitutively activating mutations or stimulating auto-antibodies associated with Graves' disease. Graves' disease is the leading cause of hyperthyroidism and is caused by autoantibodies that stimulate TSHR (TsAbs) causing thyroid growth and unregulated overproduction of thyroid hormones and existing treatments have liabilities (agranulocytosis). In addition, TSHRs are known to be expressed in multiple extrathyroidal tissues including bone, brain, kidney, testis, fat and cells of the immune system but the role of the TSHR in these tissues is not clear. Therefore, TSHR antagonists/inverse agonists could be used as probes of extrathyroidal TSHR function. Finally, TSHR inverse agonists, which are a subclass of antagonists that inhibit agonist-independent (or basal or constitutive) TSHR signaling, could be used to inhibit TSH-independent signaling in patients with recurrent or metastatic thyroid cancer who are receiving thyroid hormone to suppress TSH.
An anti cAMP antibody contains a fluorescent cryptate tag (excitation 337 nm; emission 620 nm) and the acceptor is cAMP-d2 (excitation 620 nm; emission 665 nm). When antibody and cAMP-d2 interact and are excited by a 337 nm light, a FRET occurs resulting in emission at 665 nm. The assay is competition between cAMP-d2 and cAMP (from the cell lysate). The homogeneous protocol allows for one step dispense after stimulation that is automation friendly.
Step, Parameter, Value, Description
1, Cells, 3 uL, 2000 TSHR freshly harvested cells/well 1536 TC treated White solid bottom plate (Cells resuspended in 10 mM HEPES buffered HBSS and 70 uM RO 20-1724)
2, Compound, 23 nL, Libraries and controls
3, Compound, 1 uL, EC80 TSH (4 nM final)
5, Reagent, 2 uL, cAMP antibody diluted 1:20 in lysis buffer
6, Time, 30 minutes, Room temperature
7, Detector, HTRF settings, Viewlux
On the technique in general: qHTS replaces the single test concentration by a dilution series.
Turning to `CN(C)CCN(Cc1cccs1)c1ccccn1`, the result was inactive.
For the compound `CN(C)C(=O)Oc1ccc[n+](C)c1`, the result was inactive.
`COC(=O)[C@@H](N)Cc1ccc(O)c(O)c1`: the outcome was inactive.
In the case of `CN=C(NC#N)NCCSCc1nc[nH]c1C` it was “inactive”; in that of `CN(C(=O)CCCOc1ccc2[nH]c(=O)ccc2c1)C1CCCCC1`, “inactive”; in that of `CC(=O)Nc1nnc(S(N)(=O)=O)s1`, “inactive”.
Turning to `CC1=C(C)C(=O)C(CCCCC#CCCCC#CCO)=C(C)C1=O`, the outcome was inactive.
For the compound `c1ccc2c(c1)CCCC2C1=NCCN1` (stereo not given), the result was inactive.
With `c1cc(CN2CCCCC2)cc(OCCCNc2nc3ccccc3s2)c1`, the outcome was inactive.
For `NC(N)=N/N=C/c1c(Cl)cccc1Cl`, the outcome was inactive.
For the compound `Nc1ncn([C@@H]2O[C@H](CO)[C@@H](O)[C@H]2O)c(=O)n1`, the outcome was inactive.
With `O=C(CCCN1CCC(O)(c2cccc(C(F)(F)F)c2)CC1)c1ccc(F)cc1` the entry was “inactive”; with `NC(Cc1ccc(Cl)cc1)C(=O)O` (stereo not given), “inactive”; with `CCCNC(C)C(=O)Nc1ccccc1C` (stereo not given), “inactive”.
For `Fc1ccc(C(c2ccc(F)cc2)N2CCN(C/C=C/c3ccccc3)CC2)cc1`, the result was inactive.
For the compound `CCN(CC)CCOCCOC(=O)C1(c2ccccc2)CCCC1`, the result was inactive.
For the compound `COCCCC/C(=N\OCCN)c1ccc(C(F)(F)F)cc1`, the result was inactive.
For `CC(C)(C)NCC(O)c1cc(O)cc(O)c1` (stereo not given), the outcome was inactive.
`Cc1ccc(=O)n(-c2ccccc2)c1`: the outcome was inactive.
In the case of `CSc1ccc(C(=O)c2[nH]c(=O)[nH]c2C)cc1` it was “inactive”; in that of `OCCN1CCN(CCCN2c3ccccc3C=Cc3ccccc32)CC1`, “inactive”; in that of `C(=C\c1ccccc1)/CN1CCN(C(c2ccccc2)c2ccccc2)CC1`, “inactive”.
With `COCCc1ccc(OCC(O)CNC(C)C)cc1` (stereo not given) the entry was “inactive”; with `OCCN1CCN(CC/C=C2/c3ccccc3Sc3ccc(C(F)(F)F)cc32)CC1`, “inactive”.
In the case of `C[C@]12C=CC(=O)C=C1CC[C@H]1[C@@H]3C[C@@H](O)[C@](O)(C(=O)CO)[C@@]3(C)C[C@H](O)[C@@]12F`, the result was inactive.
For the compound `O=C1CC2(CCCC2)CC(=O)N1CCCCN1CCN(c2ncccn2)CC1`, the outcome was inactive.
Turning to `C[N+](C)(C)CCCCCCCCCC[N+](C)(C)C`, the outcome was inactive.
With `CC(C)[N+](C)(CCOC(=O)C1c2ccccc2Oc2ccccc21)C(C)C` the entry was “inactive”; with `Cc1ccc(S(=O)(=O)NC(=O)NN2CCCCCC2)cc1`, “inactive”; with `NC/C=C/C(=O)O`, “inactive”.
Turning to `CCn1nc(C(=O)O)c(=O)c2cc3c(cc21)OCO3`, the outcome was inactive.
With `CCO/C([O-])=N/c1c[n+](N2CCOCC2)no1` the entry was “inactive”; with `CN(C)CCOC(=O)COc1ccc(Cl)cc1`, “inactive”.
Regarding `C[C@H](CS)C(=O)N1CCC[C@H]1C(=O)O`, the result was inactive.
For the compound `COC(=O)C1=C(C)NC(C)=C(C(=O)OCCN(C)Cc2ccccc2)C1c1cccc([N+](=O)[O-])c1` (stereo not given), the result was inactive.
In the case of `CN(C)C/C=C(/c1ccc(Br)cc1)c1cccnc1` it was “inactive”.
For the compound `Cc1cc(C)c(/C=C2\C(=O)Nc3ccccc32)[nH]1`, the outcome was inactive.
As to `CN1CCN(C2=Nc3ccccc3Oc3ccc(Cl)cc32)CC1`, the outcome was inactive.
In the case of `O=C1NCN(c2ccccc2)C12CCN(CCCC(c1ccc(F)cc1)c1ccc(F)cc1)CC2`, the result was inactive.
Turning to `COCCOC(=O)C1=C(C)NC(C)=C(C(=O)OC(C)C)C1c1cccc([N+](=O)[O-])c1` (stereo not given), the outcome was inactive.

(Values after PubChem BioAssay (NCATS).)
